# The supplement of paper PMC8728848
# Many of the other results were omitted from the sample, so the strongest signals are more common in it than they were.
# Assays:
# Test in all cases: glycan array binding signal (z-score within array); higher = stronger binding
# Settings in all cases: glycan notation: IUPAC condensed, linker removed; mutation: Y228W
# [1] = target: Gal(b1-4)GlcNAc(b1-3)Gal(b1-4)GlcNAc(b1-3)Gal(b1-4)GlcNAc(b1-2)[Gal(b1-4)GlcNAc(b1-3)Gal(b1-4)GlcNAc(b1-3)Gal(b1-4)GlcNAc(b1-6)]Man(a1-6)[Gal(b1-4)GlcNAc(b1-3)Gal(b1-4)GlcNAc(b1-3)Gal(b1-4)GlcNAc(b1-2)Man(a1-3)]Man(b1-4)GlcNAc(b1-4)[Fuc(a1-6)]GlcNAc
# Procedure, shortened: (§1)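 Negative Z-scores can be read as non-binding. The Z-score is calculated within each array and then averaged across arrays of one protein sequence at different concentrations or buffers and across linkers. Arrays, 3228 in all, were curated from the Consortium for Functional Glycomics database and kept only where the protein sequence was available.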
# [2] = target: Gal(b1-4)GlcNAc(b1-3)Gal(b1-4)GlcNAc(b1-3)Gal(b1-4)GlcNAc(b1-3)Gal(b1-4)GlcNAc(b1-3)Gal(b1-4)GlcNAc(b1-2)Man(a1-3)[Gal(b1-4)GlcNAc(b1-3)Gal(b1-4)GlcNAc(b1-3)Gal(b1-4)GlcNAc(b1-3)Gal(b1-4)GlcNAc(b1-3)Gal(b1-4)GlcNAc(b1-2)Man(a1-6)]Man(b1-4)GlcNAc(b1-4)GlcNAc
# Procedure, shortened: as §1
# [3] = target: Gal(b1-4)GlcNAc(b1-6)[Gal(b1-3)]GalNAc
# Procedure, shortened: as §1
# [4] = target: Gal3S(b1-4)[Fuc(a1-3)]GlcNAc6S
# Procedure, shortened: as §1
# Gal6S(b1-3)GlcNAc6S = target: Gal6S(b1-3)GlcNAc6S
# Procedure, shortened: as §1
# Gal6S(b1-4)GlcNAc6S = target: Gal6S(b1-4)GlcNAc6S
# Procedure, shortened: as §1
# [5] = target: GalNAc(b1-4)GlcNAc(b1-3)GalNAc(b1-4)GlcNAc
# Procedure, shortened: as §1
# Glc(a1-4)Glc = target: Glc(a1-4)Glc
# Procedure, shortened: as §1
# GlcA(b1-6)Gal = target: GlcA(b1-6)Gal
# Procedure, shortened: as §1
# [6] = target: GlcNAc(a1-3)Gal(b1-4)GlcNAc
# Procedure, shortened: as §1
# GlcNAc(b1-3)Gal = target: GlcNAc(b1-3)Gal
# Procedure, shortened: as §1
# [7] = target: GlcNAc(b1-4)Gal(b1-4)GlcNAc
# Procedure, shortened: as §1
# Man(a1-3)[Man(a1-6)]Man = target: Man(a1-3)[Man(a1-6)]Man
# Procedure, shortened: as §1
# [8] = target: Man(a1-3)[Man(a1-6)]Man(a1-6)[Man(a1-3)]Man
# Procedure, shortened: as §1
# [9] = target: Neu5Ac(a2-3)Gal(b1-3)GalNAc6S
# Procedure, shortened: as §1
# [10] = target: Neu5Ac(a2-3)Gal(b1-3)GlcNAc(b1-2)Man(a1-3)[Neu5Ac(a2-3)Gal(b1-3)GlcNAc(b1-2)Man(a1-6)]Man(b1-4)GlcNAc(b1-4)GlcNAc
# Procedure, shortened: as §1
# [11] = target: Neu5Ac(a2-3)Gal(b1-3)[Fuc(a1-4)]GlcNAc(b1-3)Gal(b1-4)[Fuc(a1-3)]GlcNAc
# Procedure, shortened: as §1
# [12] = target: Neu5Ac(a2-3)Gal(b1-4)GlcNAc(b1-3)Gal(b1-4)[Fuc(a1-3)]GlcNAc
# Procedure, shortened: as §1
# [13] = target: Neu5Ac(a2-3)Gal(b1-4)[Fuc(a1-3)]GlcNAc(b1-3)Gal
# Procedure, shortened: as §1
# [14] = target: Neu5Ac(a2-3)[GalNAc(b1-4)]Gal(b1-4)GlcNAc
# Procedure, shortened: as §1
# [15] = target: Neu5Ac(a2-6)Gal(b1-4)GlcNAc(b1-2)Man(a1-3)[Gal(b1-4)GlcNAc(b1-2)Man(a1-6)]Man(b1-4)GlcNAc(b1-4)GlcNAc
# Procedure, shortened: as §1
# [16] = target: Neu5Ac(a2-6)Gal(b1-4)GlcNAc(b1-2)Man(a1-3)[Man(a1-6)]Man(b1-4)GlcNAc(b1-4)GlcNAc
# Procedure, shortened: as §1
# [17] = target: Neu5Ac(a2-6)Gal(b1-4)GlcNAc(b1-2)Man(a1-3)[Neu5Ac(a2-6)Gal(b1-4)GlcNAc(b1-2)Man(a1-6)]Man(b1-4)GlcNAc(b1-4)[Fuc(a1-6)]GlcNAc
# Procedure, shortened: as §1
# [18] = target: Neu5Ac(a2-6)Gal(b1-4)GlcNAc(b1-2)Man(a1-6)[Gal(b1-4)GlcNAc(b1-2)Man(a1-3)]Man(b1-4)GlcNAc(b1-4)GlcNAc
# Procedure, shortened: as §1
# [19] = target: Neu5Ac(a2-6)GalNAc(b1-4)GlcNAc6S
# Procedure, shortened: as §1
# Neu5Ac(a2-8)Neu5Ac = target: Neu5Ac(a2-8)Neu5Ac
# Procedure, shortened: as §1
# [20] = target: Neu5Gc(a2-3)Gal(b1-4)GlcNAc
# Procedure, shortened: as §1
# [21] = target: Neu5Gc(a2-8)Neu5Gc(a2-3)Gal(b1-4)GlcNAc(b1-3)Gal(b1-4)GlcNAc
# Procedure, shortened: as §1
binder,measurement,setting,value
"Epa1-NP-mutant-Y228W (Candida glabrata), Q6VBJ0 (protein) MILNPALFLNKCVCIYTTLILLLLTNGGYATSSNDISLASKDPTTFPLGCSPDITTPKKGLSMELYSYDFRKKGSYPCWDAAYLDPNYPRTGYKSHRLLAKVDGVTGNINFYYHATKGCTPQLGHLPASYNYPKPLTMTNFTMLLYGYFRPKVTGFHTFTISADDLLFVNFGAGNAFDCCRRDSSADHFGNYQAYAIWGSKTAKDELTVHLDAGVYYPIRLFYNNREWDGALSFTFKTESNENTVSDFSEYFFSLDDTEEGCPGLISYDSSCASVKTSKIIGIDYHTETPNENLVPITKTIYHLGIPCTGTTTTPLCGSGFYDPLANKCVTINTSSTSSVTKTTSHTTSKEVSFHSSISSQKTLIPKSIPSPYGPIKSQSIPTEMETSSEISSSEYAFSDVISTPSHSPYTKKHSSLNSSSYTSTVIHSLTSYSISQGIFSTSLSEQNITSKSSTDKFSTATSMSNNITQSSIIISQFSTNNENYTTTSMHTSSDKISTETLNNSISTTTSILFSNSSTILKNNTTIISSDKDTHYHPVNPTIVCSTNKTEIICASITQPSISNSNNHWSSSVLKFNSTTVRSTLPSSAGSNETSINVPFSSSTESNTSTSSTSTSNSKMVRSTLPSSAGSNETSISVPFSSSTESNTSTSSTSTSNSKMVRSTLPSSAGSNETSINVPFSSSTESNTSTSSTSTSNSKTVRSTPFSSAGIIMTSLSQRNNKSASSYASSNSKCYNTADSCRKVHSTPSYLLTSSYTSEGVDYDCSLVSTKLKINDTNCVNNKHTTKSCLKTSVTTTIPTLEIKTARKSSSNTIGLHSYPTSSPNKSISSAPIIGYISSFKTIKTASPSYQTSDLTTITTITSLNNPGSTAVENTHESNDKSRKTSSNDISSKHSVIKETKDAVESSNKSHQTNTLKCSSIIIASSSHNSYESLGGTTLTLTLSKVYSPQNNDTLPFLEISEVNPSRTVLPESSKMMQYLTSTEERNKTARNTIATNIVSISTFHFEGEGNAIRMGYTQLLLMLIGIIVMNIGT",glycan array binding signal (z-score),[1],3.05
same,glycan array binding signal (z-score),[2],1.78
same,glycan array binding signal (z-score),[3],2.77
same,glycan array binding signal (z-score),[4],-0.015
same,glycan array binding signal (z-score),Gal6S(b1-3)GlcNAc6S,0.205
same,glycan array binding signal (z-score),Gal6S(b1-4)GlcNAc6S,3.63
same,glycan array binding signal (z-score),[5],-0.329
same,glycan array binding signal (z-score),Glc(a1-4)Glc,-0.29
same,glycan array binding signal (z-score),GlcA(b1-6)Gal,0.341
same,glycan array binding signal (z-score),[6],-0.131
same,glycan array binding signal (z-score),GlcNAc(b1-3)Gal,-0.421
same,glycan array binding signal (z-score),[7],-0.126
same,glycan array binding signal (z-score),Man(a1-3)[Man(a1-6)]Man,-0.183
same,glycan array binding signal (z-score),[8],-0.095
same,glycan array binding signal (z-score),[9],-0.312
same,glycan array binding signal (z-score),[10],-0.117
same,glycan array binding signal (z-score),[11],0.021
same,glycan array binding signal (z-score),[12],-0.295
same,glycan array binding signal (z-score),[13],-0.343
same,glycan array binding signal (z-score),[14],-0.228
same,glycan array binding signal (z-score),[15],-0.285
same,glycan array binding signal (z-score),[16],0.235
same,glycan array binding signal (z-score),[17],-0.238
same,glycan array binding signal (z-score),[18],-0.14
same,glycan array binding signal (z-score),[19],-0.172
same,glycan array binding signal (z-score),Neu5Ac(a2-8)Neu5Ac,-0.272
same,glycan array binding signal (z-score),[20],-0.19
same,glycan array binding signal (z-score),[21],-0.388
